{"source": "the supplement of paper PMC4022240", "binders": {"B1": {"name": "H3 20-32 L A Tph Kme A A R K S A P A T (peptide)", "chain": "LATKAARKSAPAT"}, "B2": {"name": "H3 20-32 L A Tph Kme2 A A R K S A P A T (peptide)", "chain": "LATKAARKSAPAT"}, "B3": {"name": "H3 20-32 L A T K A A Rme2a Kme3 S A P A T (peptide)", "chain": "LATKAARKSAPAT"}, "B4": {"name": "H3 30-42 P A T G G V Kac Kme P H R Y R (peptide)", "chain": "PATGGVKKPHRYR"}, "B5": {"name": "H3 20-32 L A T K A A Rme2s Kme2 S A P A T (peptide)", "chain": "LATKAARKSAPAT"}}, "test_in_all_cases": "peptide microarray binding signal (635 nm), min-max normalized on array (fraction of array maximum); higher = stronger binding", "key": {"[1]": {"molecular_target": "T1, HaloTag-ATRX ADD domain (163-292)", "T1 chain": "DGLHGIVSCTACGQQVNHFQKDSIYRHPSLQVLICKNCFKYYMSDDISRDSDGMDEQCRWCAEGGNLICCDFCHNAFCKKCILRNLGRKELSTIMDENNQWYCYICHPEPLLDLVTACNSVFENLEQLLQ", "outline": "(§1)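 Triplicate spots of histone 13-mer peptide–cellulose conjugates with a Cy3 tracer were printed on nitrocellulose and probed for 1 h at 4°C with biotin-labelled HaloTag reader fusions (10 nM to 1 μM) plus streptavidin-Alexa Fluor 647 or rabbit histone antibodies (1:10,000 to 1:2,000) plus anti-rabbit Alexa 647. An Axon GenePix 4000B read the 635 nm channel. Binding signal is the spot-triplicate mean intensity after min-max scaling within each library.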"}, "[2]": {"molecular_target": "HaloTag-ING2 PHD (mouse Ing2 200-280)", "outline": "as §1"}, "[3]": {"molecular_target": "anti-H3K4me3 antibody ab8580", "outline": "as §1"}, "[4]": {"molecular_target": "anti-H3K9me3 antibody ab8898", "outline": "as §1"}, "[5]": {"conditions": "peptide region: H3 20-32, peptide modifications: H3T22ph H3K23me1, binder concentration: 1:2,000 dilution"}, "[6]": {"conditions": "peptide region: H3 20-32, peptide modifications: H3T22ph H3K23me1, binder concentration: 1:10,000 dilution"}, "[7]": {"conditions": "peptide region: H3 20-32, peptide modifications: H3T22ph H3K23me2, binder concentration: 1:2,000 dilution"}, "[8]": {"conditions": "peptide region: H3 20-32, peptide modifications: H3T22ph H3K23me2, binder concentration: 1:10,000 dilution"}, "[9]": {"conditions": "peptide region: H3 20-32, peptide modifications: H3R26me2a H3K27me3, binder concentration: 1:2,000 dilution"}, "[10]": {"conditions": "peptide region: H3 20-32, peptide modifications: H3R26me2a H3K27me3, binder concentration: 1:10,000 dilution"}, "[11]": {"conditions": "peptide region: H3 30-42, peptide modifications: H3K36ac H3K37me1, binder concentration: 1:2,000 dilution"}, "[12]": {"conditions": "peptide region: H3 30-42, peptide modifications: H3K36ac H3K37me1, binder concentration: 1:10,000 dilution"}, "[13]": {"conditions": "peptide region: H3 20-32, peptide modifications: H3R26me2s H3K27me2, binder concentration: 1:2,000 dilution"}, "[14]": {"conditions": "peptide region: H3 20-32, peptide modifications: H3R26me2s H3K27me2, binder concentration: 1:10,000 dilution"}}, "note": "± gives the standard deviation.", "data": [{"binder": "B1", "values": [{"measurement": "peptide microarray binding signal", "setting": "[1]; peptide region: H3 20-32, peptide modifications: H3T22ph H3K23me1, binder concentration: 50 nM", "result": "0.012 ± 0.0014"}, {"measurement": "peptide microarray binding signal", "setting": "[1]; peptide region: H3 20-32, peptide modifications: H3T22ph H3K23me1, binder concentration: 500 nM", "result": "0.0173 ± 0.0019"}, {"measurement": "peptide microarray binding signal", "setting": "[2]; peptide region: H3 20-32, peptide modifications: H3T22ph H3K23me1, binder concentration: 10 nM", "result": "0.0223 ± 0.0014"}, {"measurement": "peptide microarray binding signal", "setting": "[2]; peptide region: H3 20-32, peptide modifications: H3T22ph H3K23me1, binder concentration: 100 nM", "result": "0.0368 ± 0.0079"}, {"measurement": "peptide microarray binding signal", "setting": "[3]; [5]", "result": "0.00793 ± 0.0012"}, {"measurement": "peptide microarray binding signal", "setting": "[3]; [6]", "result": "0.0102 ± 0.0018"}, {"measurement": "peptide microarray binding signal", "setting": "[4]; [5]", "result": "0.00538 ± 0.00068"}, {"measurement": "peptide microarray binding signal", "setting": "[4]; [6]", "result": "0.003 ± 9.2e-05"}]}, {"binder": "B2", "values": [{"measurement": "peptide microarray binding signal", "setting": "[1]; peptide region: H3 20-32, peptide modifications: H3T22ph H3K23me2, binder concentration: 50 nM", "result": "0.004921 ± 4.8e-05"}, {"measurement": "peptide microarray binding signal", "setting": "[1]; peptide region: H3 20-32, peptide modifications: H3T22ph H3K23me2, binder concentration: 500 nM", "result": "0.00605 ± 0.00026"}, {"measurement": "peptide microarray binding signal", "setting": "[2]; peptide region: H3 20-32, peptide modifications: H3T22ph H3K23me2, binder concentration: 10 nM", "result": "0.0107 ± 0.0003"}, {"measurement": "peptide microarray binding signal", "setting": "[2]; peptide region: H3 20-32, peptide modifications: H3T22ph H3K23me2, binder concentration: 100 nM", "result": "0.00893 ± 0.00037"}, {"measurement": "peptide microarray binding signal", "setting": "[3]; [7]", "result": "0.00359 ± 3.6e-05"}, {"measurement": "peptide microarray binding signal", "setting": "[3]; [8]", "result": "0.00268 ± 0.00016"}, {"measurement": "peptide microarray binding signal", "setting": "[4]; [7]", "result": "0.00201 ± 8.1e-05"}, {"measurement": "peptide microarray binding signal", "setting": "[4]; [8]", "result": "0.00196 ± 1.8e-05"}]}, {"binder": "B3", "values": [{"measurement": "peptide microarray binding signal", "setting": "[1]; peptide region: H3 20-32, peptide modifications: H3R26me2a H3K27me3, binder concentration: 50 nM", "result": "0.00539 ± 0.00011"}, {"measurement": "peptide microarray binding signal", "setting": "[1]; peptide region: H3 20-32, peptide modifications: H3R26me2a H3K27me3, binder concentration: 500 nM", "result": 0.0116}, {"measurement": "peptide microarray binding signal", "setting": "[2]; peptide region: H3 20-32, peptide modifications: H3R26me2a H3K27me3, binder concentration: 10 nM", "result": "0.0206 ± 0.0011"}, {"measurement": "peptide microarray binding signal", "setting": "[2]; peptide region: H3 20-32, peptide modifications: H3R26me2a H3K27me3, binder concentration: 100 nM", "result": "0.0261 ± 0.0021"}, {"measurement": "peptide microarray binding signal", "setting": "[3]; [9]", "result": "0.0393 ± 0.004"}, {"measurement": "peptide microarray binding signal", "setting": "[3]; [10]", "result": "0.0294 ± 0.0026"}, {"measurement": "peptide microarray binding signal", "setting": "[4]; [9]", "result": "0.0809 ± 0.0092"}, {"measurement": "peptide microarray binding signal", "setting": "[4]; [10]", "result": "0.052 ± 0.0034"}]}, {"binder": "B4", "values": [{"measurement": "peptide microarray binding signal", "setting": "[1]; peptide region: H3 30-42, peptide modifications: H3K36ac H3K37me1, binder concentration: 50 nM", "result": "0.00235 ± 2.8e-05"}, {"measurement": "peptide microarray binding signal", "setting": "[1]; peptide region: H3 30-42, peptide modifications: H3K36ac H3K37me1, binder concentration: 500 nM", "result": "0.00586 ± 0.00013"}, {"measurement": "peptide microarray binding signal", "setting": "[2]; peptide region: H3 30-42, peptide modifications: H3K36ac H3K37me1, binder concentration: 10 nM", "result": "0.00418 ± 0.00019"}, {"measurement": "peptide microarray binding signal", "setting": "[2]; peptide region: H3 30-42, peptide modifications: H3K36ac H3K37me1, binder concentration: 100 nM", "result": "0.0056 ± 0.00056"}, {"measurement": "peptide microarray binding signal", "setting": "[3]; [11]", "result": "0.00253 ± 0.00052"}, {"measurement": "peptide microarray binding signal", "setting": "[3]; [12]", "result": "0.00177 ± 5.8e-05"}, {"measurement": "peptide microarray binding signal", "setting": "[4]; [11]", "result": "0.0165 ± 0.003"}, {"measurement": "peptide microarray binding signal", "setting": "[4]; [12]", "result": "0.00265 ± 6.2e-05"}]}, {"binder": "B5", "values": [{"measurement": "peptide microarray binding signal", "setting": "[1]; peptide region: H3 20-32, peptide modifications: H3R26me2s H3K27me2, binder concentration: 50 nM", "result": "0.00351 ± 3.8e-05"}, {"measurement": "peptide microarray binding signal", "setting": "[1]; peptide region: H3 20-32, peptide modifications: H3R26me2s H3K27me2, binder concentration: 500 nM", "result": "0.00129 ± 2.1e-05"}, {"measurement": "peptide microarray binding signal", "setting": "[2]; peptide region: H3 20-32, peptide modifications: H3R26me2s H3K27me2, binder concentration: 10 nM", "result": "0.003342 ± 1.8e-05"}, {"measurement": "peptide microarray binding signal", "setting": "[2]; peptide region: H3 20-32, peptide modifications: H3R26me2s H3K27me2, binder concentration: 100 nM", "result": "0.00312 ± 7.5e-05"}, {"measurement": "peptide microarray binding signal", "setting": "[3]; [13]", "result": "0.00128 ± 2e-05"}, {"measurement": "peptide microarray binding signal", "setting": "[3]; [14]", "result": "0.00114 ± 2.3e-05"}, {"measurement": "peptide microarray binding signal", "setting": "[4]; [13]", "result": "0.000725 ± 1.1e-05"}, {"measurement": "peptide microarray binding signal", "setting": "[4]; [14]", "result": "0.000865 ± 9e-06"}]}]}
